High-throughput results as filed in PubChem BioAssay.
This is a sample that favours compounds with a hit; in the whole collection about 19% have one here.
TDP1 cell noCPT: qHTS for Inhibitors of human tyrosyl-DNA phosphodiesterase 1 (TDP1): qHTS in cells in absence of CPT. DT40 Tdp1-/- hTDP1 cells, no CPT, ATP luminescence, 48 h. Potency, µM (series often up to 46.2 µM), inactives show at the highest dose activity change, negative = growth inhibition, hits mostly inhibitors. 15% of 420,000 active. AID 686978, 2013; also: nearly all actives have a fitted effect of over 55% in size
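Readout: luminescence from CellTiter-Glo after 30 min in the dark at RT. Cells: DT40 Tdp1-/- with stable hTDP1, 400/well. Exposure: compounds alone, ≥48 hr, 37 °C.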
HT1080 IDH1KD tx: qHTS for induction of synthetic lethality in tumor cells producing 2HG: qHTS for the HT-1080-IDH1KD cell line | HT-1080 IDH1 knockdown viability, ATP luminescence, 48 h | Potency, µM (titrated, usually from 46.1 µM), for the others: at the highest dose activity, negative = toxicity, most hits filed as cytotoxic | 2% of 360,000 active;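 also: 0% = DMSO wells and -100% = cell-free medium wells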
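HT-1080-IDH1KD cells (IDH1 knocked down), 750/well in RPMI with 5% FBS, treated with compound 48 h at 37 degrees C. Viability by CellTiter-Glo luminescence, normalised to DMSO and no-cell wells; concentration-response curves classed.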
HT1080-NT tox: qHTS for induction of synthetic lethality in tumor cells producing 2HG: qHTS for the HT-1080-NT fibrosarcoma cell line | HT-1080-NT fibrosarcoma viability, CellTiter-Glo ATP luminescence, 48 h | Potency, µM (highest dose often 46.1 µM), inactives show at the highest dose activity, negative = less viability, most hits filed as cytotoxic | 1.6% of 360,000 active;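 also: NT is the 2HG producing partner of a matched IDH1 knockdown line; 0% = DMSO-treated cells and -100% = media-only wells without cells; nearly all actives have a fitted effect of over 55% in size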
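A 48-hour cytotoxicity screen used HT-1080-NT cells plated 2 hours before compound delivery. ATP-based CellTiter-Glo luminescence measured viability, normalized to DMSO and no-cell controls.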
KB-3-1 tox: qHTS assay for MDR1-selective chemotherapeutics: Primary screen using the parental adenocarcinoma cell KB-3-1; KB-3-1 viability, CellTiter-Glo ATP luminescence, 72 h; Potency, µM (doses to about 46.1 µM), actives largely listed as cytotoxic; 1.4% of 400,000 active; AID 1347075, 2019; also: nearly all actives have a fitted effect of over 60% in size
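Viability of parental KB-3-1 cells, measured by CellTiter-Glo luminescence, followed a 72 h incubation at 37 °C with pinned compounds in phenol-red-free DMEM containing 10% FBS.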
KB-V1 MDR tox: qHTS assay for MDR1-selective chemotherapeutics: Primary screen using the drug-selected MDR subline cells KB-V1; KB-V1 MDR cells viability, CellTiter-Glo, 72 h; Potency, µM (doses to about 46.1 µM), most hits filed as cytotoxic; 3.4% of 400,000 active; also: nearly all actives have a fitted effect of over 60% in size
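Potencies derive from concentration-effect curves fitted to normalized luminescence (CellTiter-Glo) of KB-V1 cells treated for 72 h at 37 degrees C in phenol-red-free DMEM containing 10% FBS.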
DT40 TDP1 CPT: qHTS for Inhibitors of human tyrosyl-DNA phosphodiesterase 1 (TDP1): qHTS in cells in presence of CPT; chicken DT40 Tdp1-/-;hTDP1 cells + 20 nM CPT, ATP luminescence, 48 h; AID 686979, 2013; 12% of 420,000 active; Potency, µM (highest dose often 46.2 µM), without a hit: at the top dose activity change, negative = growth inhibition, hits mostly inhibitors; also: nearly all actives have a fitted effect of over 55% in size
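Cell growth measured by CellTiter-Glo luminescence after a minimum 48 h, 37 C compound exposure with 20 nM CPT in Tdp1-knockout DT40 cells stably expressing hTDP1, seeded 400/well; qHTS titration format.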
Active calls of the source: *; i = inactive; ? = inconclusive; . = no result shown. Calls follow the shape of the dose curve; as a rule, active = well fitted curve in the direction sought with a large enough effect; inconclusive = small, poorly fitted or top-dose-only effect, or another doubt; inactive = no such curve, though single readings can be large; an effect the other way counts as inactive or inconclusive. Unless noted, % is scaled to controls: 0 for no effect and ±100 for the full control effect; potency is read from the fitted curve at half-maximal effect.

SMILES	TDP1 cell noCPT	HT1080 IDH1KD tx	HT1080-NT tox	KB-3-1 tox	KB-V1 MDR tox	DT40 TDP1 CPT
Cc1ccc(NC(=O)CSc2ccccc2NC(=O)c2cccc(Cl)c2)cc1Cl	-60.7%	11.6%	2.6%	i	?	-54.3%
COc1ccc(C2C(C(C)=O)=C(O)C(=O)N2c2nccs2)c(OC)c1 (stereo not given)	?	-1.5%	10.2%	i	i	-3.9%
COC(=O)c1c(C)oc(C)c1S(=O)(=O)NCc1ccc(OC)cc1	-23.3%	2.9%	7.0%	i	i	-6.4%
COc1ccc(S(=O)(=O)N2CCCC2CNC(=O)C(=O)Nc2cccc(F)c2)cc1 (stereo not given)	?	-9.2%	-0.3%	i	4.11µM*	-13.2%
C=C(C)c1cccc(C(C)(C)NC(=O)N2CCCC2)c1	-27.4%	11.0%	10.3%	i	i	-6.7%
CCn1nc(C)c(NS(=O)(=O)c2ccc(C)cc2)c1C	?	-3.8%	-23.6%	?	16.4µM*	?
Cc1ccc(-n2c(=O)c3ccc(C(=O)NCc4ccco4)cc3n(CC(=O)Nc3ccccc3C(F)(F)F)c2=O)cc1	1.1%	.	.	i	?	-0.5%
CN(C)S(=O)(=O)c1ccc(N2CCOCC2)nc1	-7.3%	-15.8%	3.6%	i	i	-2.2%
Cc1ccc2nc(NC(=O)c3ccco3)sc2c1	8.2µM*	-25.3%	-22.1%	i	i	?
C=CCn1c(SCC(=O)Nc2ccc(S(N)(=O)=O)cc2)nnc1-c1cnccn1	0.5%	1.9%	-2.9%	i	?	-12.6%
COc1cc(OC)c(OC)cc1NC(=O)CC1COc2ccccc2O1 (stereo not given)	-4.3%	6.4%	4.7%	i	14.6µM*	?
Cc1cccc(C(=O)N2CCc3cc(-c4csc(NC(=O)CN5CCCC5)n4)ccc32)c1	?	16.4µM*	20.6µM*	i	?	?
Cc1nn(Cc2ccccc2)c(C)c1NC(=O)CCCn1nc([N+](=O)[O-])c(Cl)c1C	-25.1%	-2.9%	3.3%	i	?	-24.7%
COc1ccc(-n2nnnc2CNC(=O)C2CC(=O)N(c3ccc(Cl)cc3)C2)cc1 (stereo not given)	-21.6%	2.7%	9.1%	i	i	6.4%
CCN1CCN(C(c2ccc(C(F)(F)F)cc2)c2ccc3cccnc3c2O)CC1 (stereo not given)	16.4µM*	?	?	?	i	?
Cc1ccc(-c2nc3nc(C)cc(N4CCN(c5cccc(C)c5C)CC4)n3n2)cc1	-3.9%	.	.	i	i	27.5%
COc1ccccc1NC(=O)N(Cc1ccco1)Cc1cc2ccc(C)c(C)c2[nH]c1=O	4.11µM*	2.59µM*	3.66µM*	5.8µM*	5.8µM*	3.66µM*
O=S(=O)(c1ccc(Cl)cc1)N1CN(CC2CCCO2)c2nc3ccccc3nc21 (stereo not given)	-17.2%	-3.9%	-9.0%	i	i	?
O=C(OCN1C(=O)c2ccccc2C1=O)c1cccnc1SC(F)F	1.9%	6.0%	4.1%	i	i	8.8%
CN(CC(=O)Nc1cccc(F)c1)C(=O)c1ccc(OCc2cn3ccccc3n2)cc1	14.6µM*	-8.1%	-11.5%	i	i	?
CCOC(=O)N1CCN(C(=O)c2cc3n(n2)C(C(F)(F)F)CC(c2ccc4c(c2)OCO4)N3)CC1 (stereo not given)	14.6µM*	4.4%	5.6%	i	i	?
Cc1onc(-c2ccccc2)c1NC(=O)N(CCC#N)Cc1ccccc1	-17.6%	14.4%	21.7%	i	i	3.5%
O=C(O)C1=CCC=CC1C(=O)O (stereo not given)	-0.3%	-3.0%	-1.9%	i	i	-8.0%
CC(=O)/C(=N/Nc1ccc(Br)cc1)N1CCCc2ccccc21	?	-3.3%	-23.2%	i	i	-29.0%
COCCn1nnnc1C(C(C)C)N(Cc1ccccc1)Cc1cc2cc(OC)ccc2[nH]c1=O (stereo not given)	16.4µM*	?	?	i	i	?
SMILES	TDP1 cell noCPT	HT1080 IDH1KD tx	HT1080-NT tox	KB-3-1 tox	KB-V1 MDR tox	DT40 TDP1 CPT
COc1ccc(C(=O)NC(=S)NNC(=O)c2ccc3ccccc3n2)cc1	18.4µM*	?	-24.9%	i	?	?
COc1ccc(C(=O)Nc2cccc(C)c2)cc1S(=O)(=O)N1CCOCC1	-9.1%	10.5%	23.0%	i	i	1.4%
CCCCCCCn1c(NC(=O)CC)nc2ccccc21	20.6µM*	?	-25.0%	?	9.2µM*	?
Cc1ccc(NC(=O)CCc2nc3cccnc3n2-c2ccccc2)cc1Cl	16.4µM*	.	.	i	i	16.4µM*
O=C(Nc1ccc(N2CCN(C(=O)c3ccco3)CC2)cc1)c1ccco1	5.0%	15.5%	7.0%	i	i	-0.2%
CC1CCc2c(sc(NC(=O)/C=C/c3cccs3)c2C(=O)O)C1 (stereo not given)	-7.7%	?	1.9%	18.4µM*	i	-25.1%
Cc1nc(-c2ccccc2)sc1-c1ccc(SCC(=O)NCc2ccccc2)nn1	-22.1%	.	.	i	i	-2.8%
CCNc1oc(/C=C/c2ccc(OCC)cc2)nc1C#N	8.2µM*	?	-15.1%	?	i	7.31µM*
CCOc1cc(/C=C/C(=O)c2ccc(OC)c(CN3CCOCC3)c2)cc(Br)c1O	?	23.1µM*	?	?	?	?
CCOC(=O)c1ccc(N2Cc3ccccc3C2=NC(=O)c2cccs2)cc1	?	-7.0%	-3.0%	i	i	18.4µM*
NS(=O)(=O)c1ccc(CCNC(=O)c2ccc3c(c2)OCCO3)cc1	-9.8%	11.6%	10.4%	i	i	0.7%
O=C(Nc1cccc2ccccc12)N1CCOCC1	-6.7%	-5.5%	6.5%	i	i	0.1%
Cc1oc(-c2ccc(Cl)cc2)nc1CN1CCCC(C(=O)NCc2cccnc2)C1 (stereo not given)	11.6µM*	?	?	2.59µM*	2.31µM*	9.2µM*
Cc1cccc(NC(=O)C2CCCN(c3nc4ccccc4s3)C2)c1C (stereo not given)	?	.	.	i	i	?
CN1CCN(S(=O)(=O)c2cccc(C(=O)Nc3ccccc3N3CCCCC3)c2)CC1	?	0.3%	1.5%	i	?	?
